Where “and” joins values, the source holds several entries; their conditions need not be identical. Equal values may be shown once. Records with an inconclusive call do not appear. Entries that show only a call come without a potency. Calls of active or inactive are those of the source. The call rests on the fitted dose curve; in most records, active means well fitted curve in the direction sought with a large enough effect; inconclusive means small, poorly fitted or top-dose-only effect, or another doubt; inactive means no such curve, though single readings can be large; an effect the other way counts as inactive or inconclusive.
Assays:
[1] = target: Cytochrome P450 2C9 (Homo sapiens) (UniProt P11712); experiment: qHTS Assay for Inhibitors and Substrates of Cytochrome P450 2C9 (AID 883); details: recombinant CYP2C9, luciferin-H luminescence, 60 min; series mostly up to 11.4 µM; further: nearly all actives have a fitted effect of over 60% in size; further: potency means the concentration at half of the fitted maximal effect
Outline: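 Signal: luciferase luminescence reporting luciferin produced by CYP2C9. Conditions: 10nM enzyme, Luciferin-H 100uM at KM, 25mM KPO4, 37C, 60 min NADPH-driven reaction. Reference: 57uM sulphaphenazole as 100% inhibition.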

[2] = target: Cytochrome P450 3A4 (Homo sapiens) (UniProt P08684); experiment: qHTS Assay for Inhibitors and Substrates of Cytochrome P450 3A4 (AID 884); details: recombinant CYP3A4, Luciferin-PPXE luminescence; series mostly up to 57.1 µM; further: nearly all actives have a fitted effect of over 50% in size; further: potency means the concentration at half of the fitted maximal effect
Outline: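 20 nM human CYP3A4 with 25 uM Luciferin-PPXE (at KM) in 200 mM KPO4, preincubated 10 min with compound; NADPH regeneration started a 60 min RT reaction. Luciferin detected by luminescence, normalized to 57 uM ketoconazole as full inhibition.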

[3] = target: Cytochrome P450 3A4 (Homo sapiens) (UniProt P08684); experiment: qHTS Assay for Activators of Cytochrome P450 3A4 (AID 885); details: recombinant CYP3A4, Luciferin-PPXE luminescence, 60 min; series mostly up to 57.1 µM; further: nearly all actives have a fitted effect of over 65% in size
Outline: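 Human CYP3A4 (20 nM) with Luciferin-PPXE at 25 uM (its KM) in 200 mM KPO4; 10 min compound preincubation, then NADPH regeneration and 60 min reaction at RT. Luciferin read by luminescence; normalized to 57 uM ketoconazole full inhibition.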

[4] = target: Cytochrome P450 2D6 (Homo sapiens) (UniProt P10635); experiment: qHTS Assay for Inhibitors and Substrates of Cytochrome P450 2D6 (AID 891); details: recombinant CYP2D6, luciferin-ME EGE luminescence; series mostly up to 11.4 µM;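 further: luciferin methyl ether substrate demethylated by CYP2D6 with NADPH regeneration; nearly all actives have a fitted effect of over 60% in size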
Outline: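 Human CYP2D6 (5 nM) with 30 uM Luciferin-ME EGE (at Km) in 100 mM KPO4, compound preincubated 10 min, then NADPH regeneration system for 60 min at room temperature. Luciferin read by luminescence; normalized to 1.43 uM quinidine.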

[5] = target: Cytochrome P450 2C19 (Homo sapiens) (UniProt P33261); experiment: qHTS Assay for Inhibitors and Substrates of Cytochrome P450 2C19 (AID 899); details: recombinant CYP2C19, luciferin-H EGE luminescence; series mostly up to 11.4 µM; further: nearly all actives have a fitted effect of over 60% in size; further: potency means the concentration at half of the fitted maximal effect
Outline: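 Signal comes from luciferase acting on luciferin released by CYP2C19-mediated hydroxylation of Luciferin-H EGE, 10uM (KM). Assay mix: 5nM enzyme, 50mM KPO4; 60 min at 37C with NADPH regeneration. Data normalized against 57uM ketoconazole.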

Sequence of Cytochrome P450 2C9 (Homo sapiens) (P11712 whole entry, looked up): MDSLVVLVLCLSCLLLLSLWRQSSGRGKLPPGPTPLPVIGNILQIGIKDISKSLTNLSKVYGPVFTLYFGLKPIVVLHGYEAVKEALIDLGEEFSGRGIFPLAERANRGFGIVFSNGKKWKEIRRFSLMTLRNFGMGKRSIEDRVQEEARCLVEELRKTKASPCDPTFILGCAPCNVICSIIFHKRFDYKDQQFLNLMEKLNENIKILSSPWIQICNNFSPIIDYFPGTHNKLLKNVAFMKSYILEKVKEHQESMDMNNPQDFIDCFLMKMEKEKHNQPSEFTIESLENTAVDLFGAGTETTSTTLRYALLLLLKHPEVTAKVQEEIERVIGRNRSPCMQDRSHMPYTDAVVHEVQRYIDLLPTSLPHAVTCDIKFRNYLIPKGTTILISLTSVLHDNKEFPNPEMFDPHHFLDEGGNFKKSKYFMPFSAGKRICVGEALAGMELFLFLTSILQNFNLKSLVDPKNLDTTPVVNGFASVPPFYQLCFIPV
Sequence of Cytochrome P450 2C19 (Homo sapiens) (P33261 whole entry, looked up): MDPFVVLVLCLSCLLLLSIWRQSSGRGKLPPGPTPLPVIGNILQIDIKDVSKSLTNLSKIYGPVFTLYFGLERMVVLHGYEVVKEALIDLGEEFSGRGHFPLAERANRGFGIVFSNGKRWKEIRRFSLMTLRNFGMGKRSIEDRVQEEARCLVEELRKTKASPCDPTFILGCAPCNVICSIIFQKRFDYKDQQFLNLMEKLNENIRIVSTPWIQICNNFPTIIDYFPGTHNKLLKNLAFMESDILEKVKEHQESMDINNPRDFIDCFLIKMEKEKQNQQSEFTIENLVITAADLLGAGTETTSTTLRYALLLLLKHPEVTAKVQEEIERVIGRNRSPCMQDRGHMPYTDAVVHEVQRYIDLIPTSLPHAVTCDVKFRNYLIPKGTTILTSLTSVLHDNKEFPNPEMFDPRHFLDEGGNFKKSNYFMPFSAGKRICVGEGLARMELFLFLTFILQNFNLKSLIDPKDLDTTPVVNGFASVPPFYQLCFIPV
Sequence of Cytochrome P450 3A4 (Homo sapiens) (P08684 whole entry, looked up): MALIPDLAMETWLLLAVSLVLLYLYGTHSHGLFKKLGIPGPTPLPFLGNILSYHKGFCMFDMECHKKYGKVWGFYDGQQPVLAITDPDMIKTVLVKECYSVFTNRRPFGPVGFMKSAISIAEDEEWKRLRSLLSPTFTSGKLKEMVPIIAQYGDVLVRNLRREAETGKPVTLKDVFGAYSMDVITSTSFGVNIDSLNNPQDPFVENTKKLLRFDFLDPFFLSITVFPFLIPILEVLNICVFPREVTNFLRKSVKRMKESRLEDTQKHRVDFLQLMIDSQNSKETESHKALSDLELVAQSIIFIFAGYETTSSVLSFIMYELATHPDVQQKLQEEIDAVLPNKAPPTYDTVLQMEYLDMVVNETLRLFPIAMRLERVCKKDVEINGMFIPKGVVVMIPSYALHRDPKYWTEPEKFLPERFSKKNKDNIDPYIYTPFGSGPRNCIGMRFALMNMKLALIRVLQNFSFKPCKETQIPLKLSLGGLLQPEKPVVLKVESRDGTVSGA
Sequence of Cytochrome P450 2D6 (Homo sapiens) (P10635 whole entry, looked up): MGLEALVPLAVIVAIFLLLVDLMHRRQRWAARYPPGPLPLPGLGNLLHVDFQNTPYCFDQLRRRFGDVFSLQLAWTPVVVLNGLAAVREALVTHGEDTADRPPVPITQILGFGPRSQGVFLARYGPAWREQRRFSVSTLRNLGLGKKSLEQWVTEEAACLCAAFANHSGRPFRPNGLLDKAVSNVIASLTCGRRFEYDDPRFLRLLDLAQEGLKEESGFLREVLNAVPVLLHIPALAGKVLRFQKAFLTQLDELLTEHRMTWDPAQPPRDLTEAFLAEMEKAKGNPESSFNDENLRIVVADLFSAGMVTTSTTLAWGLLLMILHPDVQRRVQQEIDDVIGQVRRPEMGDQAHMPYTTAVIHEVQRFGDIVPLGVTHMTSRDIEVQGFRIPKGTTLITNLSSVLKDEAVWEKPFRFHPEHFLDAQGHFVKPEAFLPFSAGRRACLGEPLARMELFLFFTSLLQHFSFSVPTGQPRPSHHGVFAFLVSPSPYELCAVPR

Compound | Potency [1] | Potency [2] | activity change, positive = activation [3] | Potency [4] | Potency [5] | activity change, negative = inhibition [2]
CC(=O)OCC1OC(C#Cc2ccccc2Cl)C=CC1OC(C)=O (stereo not given) | inactive | 3.98 µM (active) | -76.5% [at 11.4 µM] (inactive) | inactive | 3.16 µM (active) | 
CC(=O)OCC1OC(C#Cc2ccccc2)C=CC1OC(C)=O (stereo not given) | inactive | 3.98 µM (active) | -91.5% [at 11.4 µM] (inactive) and -31.7% [at 11.4 µM] (inactive) | inactive | inactive | 
C=CCOC(=O)C(C(C)=O)C(NC(=O)OC)c1ccccc1 (stereo not given) | inactive | 3.98 µM (active) | -86.9% [at 11.4 µM] (inactive) | inactive |  | 
COC(=O)NC(c1cccc(F)c1)[C@]1(C(C)=O)CCCC1=O (stereo not given in full) | inactive |  |  | inactive |  | -13.9% [at 11.4 µM] (inactive)
COC(=O)NC(c1ccccc1)C(C#N)C(=O)OC (stereo not given) | inactive |  |  | inactive |  | -16.5% [at 11.4 µM] (inactive)
CC(=O)OCC1OC(C#Cc2ccc(F)cc2F)C=CC1OC(C)=O (stereo not given) | 5.01 µM (active) | 3.16 µM (active) | -91.4% [at 11.4 µM] (inactive) |  | 2.51 µM (active) | 
CC(=O)c1ccc(C2C=CC(O)C(CO)O2)cc1 (stereo not given) | inactive |  |  | inactive | inactive | -3.24% [at 11.4 µM] (inactive)
CC12CC3OS(=O)OC3CC3C4C(C(OCc5ccccc5)C31)C42 (stereo not given) | inactive |  |  | inactive |  | -26.1% [at 11.4 µM] (inactive)
C=CCOCC1CN2C(CCC(C)C2c2ccc(Br)cc2)C(=O)O1 (stereo not given) | inactive |  |  | inactive | inactive | -11.7% [at 11.4 µM] (inactive)
